# Screen size: about 53,000 compounds; about 900 (1.7%) showed an effect of 50% or more. The sample holds strong results, similar compounds and a random draw of the others, so the mix is not that of the screen.
# Test system: Mycobacterium tuberculosis
# Assay: Cornell - Phenotypic assay to identify agents that inhibit growth of Mycobacterium tuberculosis
# Assay type: functional
# Design: scale not given: direction of the effect not stated beside the values
# Details: 10 mM as filed; unlikely as a test dose
row,Structure (SMILES),Percent Effect [%]
1,CC1CCCN(C(=O)c2nnn(-c3ccc(C(F)(F)F)cc3)n2)C1 (stereo unspecified),77.62
2,CN(Cc1c(F)cccc1Cl)C(=O)Cn1cnc(C#N)n1,14.48
3,O=C(NC1CC1)N1C[C@H]2CN(Cc3cccc(F)c3)C(=O)[C@H]2C1,-1.024
4,NC(=O)C1=NC2=NS(=O)(=O)c3ccccc3N2N1Cc1ccc(Cl)cc1,106.1
5,Cc1ccc(C2(CN3CCN(Cc4cn(C)nc4C)CC3)CC2)cc1.Cl,56.88
6,c1cc(CN2CCCC2c2noc(C3CC3)n2)on1 (stereo unspecified),-61.35
7,Cc1ccc(NC(=O)c2coc(C)n2)c(C)c1,2.34
8,Cc1cc(-c2cnc(NC3CC3)nc2-c2ccoc2C)on1,6.588
9,Cc1cc(N2CCOCC(Cc3ccc4[nH]ccc4c3)C2)ncn1 (stereo unspecified),26.85
10,OCCN1CCC(c2csc(Nc3cnccn3)n2)CC1,-21.31
11,CCCNC(=O)CCNC(=O)N1CCC(=Cc2ccccc2)CC1,-1.003
12,CC(NC(=O)N1CCNC(=O)CC1)c1ccc(OC(F)F)cc1 (stereo unspecified),-26.09
13,CN1CCN(Cn2nc(-c3cccs3)ccc2=O)CC1,17.93
14,CNc1cccc(C2CN(C(=O)CNS(C)(=O)=O)CCO2)n1 (stereo unspecified),-23.18
15,CNC(=O)c1cn[nH]c1C1CCN(Cc2cn(C)nc2C)C1 (stereo unspecified),-22.18
16,CCN(CC)c1nc(Nc2cccc(C(C)O)c2)nc2ccccc12 (stereo unspecified),104.6
17,COc1ccnc(N2CCN(C(=O)N3CCOCC3)CC2)n1,-8.776
18,OC(COc1ccccc1Br)COC1CCOCC1 (stereo unspecified),10.03
19,Cc1noc(C)c1-c1cccc(C2CCN(S(=O)(=O)N(C)C)CC2)n1,42.71
20,CC(C)C[C@@H]1N[C@H](C(=O)NC(C)C)Cc2c[nH]c3cccc1c23,22.96
21,CCCc1nnc(N2CC[C@@](O)(C3CCOCC3)[C@H](C)C2)s1,-20.29
22,Cc1noc(C)c1CN(Cc1cccs1)C1CCS(=O)(=O)C1 (stereo unspecified),-24.86

row,Structure (SMILES),Percent Effect [%]
1,CN1C(=O)CCc2cc(NS(=O)(=O)Cc3cccc(F)c3)ccc21,1.464
2,O=C(c1ccnnc1)N1CC[C@@H](O)[C@@H]1Cc1ccccc1,-23.76
3,CCc1ccc(NC(C(N)=O)c2ccc(F)cc2)cc1 (stereo unspecified),17.32
4,Cn1cc(CC(=O)N2CCCC(c3cc(C(F)(F)F)[nH]n3)C2)cn1 (stereo unspecified),-14.78
5,CC(=O)NCCNc1nc(-c2ccccn2)nc2c1c(C)nn2C,12.46
6,Cn1nc(CNS(=O)(=O)Cc2ccccc2F)c2c1CCCC2,24.49
7,COC(=O)N1CCC(Nc2ccc(C#N)c(Cl)c2)C1 (stereo unspecified),66.83
8,Cc1nc(CCN2CCC(Oc3ccccc3F)CC2)c(C)s1,4.042
9,OC1=C2C(=Nc3n[nH]c(O)c3C2c2ccco2)CCC1 (stereo unspecified),27.79
10,O=C(O)c1ccc(S(=O)(=O)Nc2cnn(CC(F)(F)F)c2)cc1,41.5
11,O=C(CC1CC1)NC[C@]12COC[C@H]1CN(c1ncccn1)C2.O=C(O)C(F)(F)F,0.6787
12,COc1ccccc1N1CCC(CNCc2ccc(C#N)cc2)C1 (stereo unspecified),28.32
13,Cc1nn(C)cc1C(=O)N1CCC(C(=O)c2nc3ccccc3s2)CC1,26.37
14,COC(=O)COc1c(F)cc(Br)cc1C(C)=O,-28.15
15,CS(=O)(=O)N1CC(c2nc(N)ncc2-c2ccc(F)cc2)C1,26.29
16,O=C(C1CCCO1)N1C[C@@H]2CCN(c3cnccn3)C[C@@H]2C1.O=C(O)C(F)(F)F (stereo partly specified),30.53
17,CNc1cc(CCNC(=O)CC(C)C)nc(-c2ccccn2)n1,53.37
18,CN1CCC(Cc2cc(N(C)C)ncn2)C1 (stereo unspecified),2.45
19,COC(=O)CCc1c(C)nc2cc(O)nn2c1C,-35.79
20,Cc1cnc(NC(=O)c2csc(NC3CCCC3)n2)s1,99.29
21,Fc1ccc(C2CCCN2Cc2nnnn2C2CC2)cc1 (stereo unspecified),-22.59
22,CC(C)Nc1ncccc1C(=O)NCc1ncc[nH]1,21.23

row,Structure (SMILES),Percent Effect [%]
1,O=C1NCC(C(=O)Nc2ncc(Cc3ccccc3)s2)N1 (stereo unspecified),-21.97
2,CCCc1nc(N2CCCCCC2)c2c(n1)c(C)nn2CC,68.4
3,CNC(=O)N1CCC(=Cc2ccccc2)CC1,50.2
4,Cc1nonc1CNC(=O)C(C)Oc1cccc(F)c1 (stereo unspecified),53.11
5,CC(c1nccs1)N(C)S(=O)(=O)NCc1ccccc1 (stereo unspecified),-14.93
6,CCOC(=O)C1(Cc2ccccc2-c2ccccc2OC)CCNCC1.Cl,1.496
7,CCOCC1CN(Cc2ccc(OC)cc2)Cc2nn(C)cc21.O=C(O)C(F)(F)F (stereo unspecified),-10.16
8,O=C(O)c1cc(/C=C/c2ccc3ccccc3c2)ncn1,74.73
9,Cc1ccccc1C(=O)N1CC[C@H](O)[C@@H](N2CCOCC2)CC1,45.8
10,COc1cc(C(=O)N2CC3(CCNCC3)c3cc(Cl)ccc32)ccn1.O=C(O)C(F)(F)F.O=C(O)C(F)(F)F,15.78
11,Cc1csc(C(Cc2ccsc2)NC(=O)CN(C)Cc2cccnc2)n1.Cl (stereo unspecified),14.48
12,Br.O=C(CN(C1=NCCCCC1)c1ccc(Cl)cc1)c1ccccc1,14.11
13,Cc1noc(NC(=O)c2ccc(C#N)cc2)n1,13.91
14,O=C(O)C(F)(F)F.O=C(O)C(F)(F)F.c1nc(CN2CCC3(CC2)COCCN3CC2CC2)c[nH]1,14.15
15,Cc1cnc(NC(=O)c2csc(NCC(C)C)n2)s1,60.38
16,CCCn1nnnc1CN(c1ccc(N2CCOCC2)cc1)C(C)C,100.7
17,Cc1csc2c(C3CCN(CCOc4ccccc4F)CC3)nc(C)n12,-14.57
18,O=c1[nH]c2nc(N3CCSCC3)ncc2c(=O)n1-c1cccc(F)c1,12.37
19,CC(C)NC(=O)N1CCN(Cc2ccccn2)CC2(CC(=O)N(C)C2)C1.O=C(O)C(F)(F)F.O=C(O)C(F)(F)F (stereo unspecified),-0.1639
20,Cn1ncnc1NCc1ccc(Cl)cc1,-4.993
21,CCCN1CCC(Cc2noc(-c3cccnc3OC)n2)CC1,20.11
22,CC(C)CNc1nc(C(=O)/N=c2\[nH]nc(C(C)(C)C)s2)cs1,4.379
